These results are taken from PubChem BioAssay (NCI).

Some test systems named below: DU-145 prostate; K-562 leukemia; MALME-3M melanoma; MDA-MB-231 breast; RXF 393 renal; SF-268 CNS; SF-295 CNS; SF-539 CNS; UACC-257 melanoma; M14 melanoma.
What all share (assay): NCI-60 one-dose screen, 48 h (100 = growth as untreated, 0 = no growth, -100 = all killed)
Holding throughout (conditions): 10 µM

This is part of a sample that, as a whole, favours compounds with a hit. Of some 83,000 tested, about 20% had one in any assay.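 Assay: single dose, 48 h. Readout: percent growth (0 = no net growth; negative = cell death). Active: <10.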 The source made the active and inactive calls.

Turning to `COc1ccccc1[C@H]1C(C(=O)c2ccc(Cl)cc2)C2(N[C@@H]1c1ccccc1)C(=O)Nc1ccccc12` (stereo not given in full), the growth was 3.98% (active) with DU-145 prostate; 0.571% (active) with K-562 leukemia; -37.4% (active) in the test on MALME-3M melanoma; -71.9% (active) in the test on MDA-MB-231 breast; -73.8% (active) with RXF 393 renal; 10.2% (inactive) in the test with SF-268 CNS. Also, the growth with SF-295 CNS is -63.6% (active); with SF-539 CNS, -60.8% (active); in the test on UACC-257 melanoma, -2.04% (active); with M14 melanoma, 5.88% (active).

For the compound `O=C1Nc2ccc(Cl)cc2/C1=C/c1cccc(OCc2ccccn2)c1`, the growth in the test with DU-145 prostate was 6.01% (active); with K-562 leukemia it was 0.86% (active); in the test with MALME-3M melanoma it was -51.9% (active); with MDA-MB-231 breast it was -50.8% (active); in the test on RXF 393 renal, -31.4% (active); in the test with SF-268 CNS, 4.23% (active). In addition, the growth in the test with SF-295 CNS was -42.4% (active); in the test with SF-539 CNS, -64.4% (active); in the test with UACC-257 melanoma, -0.118% (active); with M14 melanoma it was -50.5% (active).

With `C=C1CCC2C3(C)COC(c4c(F)cccc4F)OC3CCC2(C)C1C/C=C1/C(=O)OCC1O` (stereo not given), the growth is -60.3% (active) in the test on DU-145 prostate; 13.4% (inactive) in the test on K-562 leukemia; -62.7% (active) in the test on MALME-3M melanoma; -33.4% (active) in the test with MDA-MB-231 breast; -72.8% (active) in the test with RXF 393 renal; 65.2% (inactive) in the test on SF-268 CNS. Further, the growth in the test with SF-295 CNS was -21% (active); with SF-539 CNS it was -92.2% (active); in the test on UACC-257 melanoma, -46.8% (active); with M14 melanoma, -23.7% (active).

Consider `O=C1Nc2cc(-c3ccc(NC(=O)c4cccc([N+](=O)[O-])c4)cc3)ccc2/C1=C/c1ccc[nH]1`, for which the growth in the test with DU-145 prostate is 67.7% (inactive); in the test with K-562 leukemia it was 93.7% (inactive); in the test with MALME-3M melanoma it was 98.7% (inactive); with MDA-MB-231 breast it was 86.6% (inactive); in the test on RXF 393 renal, 83.7% (inactive); in the test on SF-268 CNS, 98.4% (inactive). Further, the growth is 83.5% (inactive) with SF-295 CNS, 89.2% (inactive) with SF-539 CNS, 97.1% (inactive) in the test with UACC-257 melanoma and 102% (inactive) with M14 melanoma.

`COc1cc(-c2nc3cc(Cl)c(Cl)cc3[nH]2)ccc1OCc1nnc(-c2ccc(Br)cc2)o1`: the growth in the test with DU-145 prostate is 47.2% (inactive); with K-562 leukemia, 6.47% (active); in the test with MALME-3M melanoma it was -78.2% (active); in the test on MDA-MB-231 breast, -38.9% (active); in the test with RXF 393 renal, -77.7% (active); with SF-268 CNS it was 38.6% (inactive). For the same compound, the growth in the test on SF-295 CNS is -46.1% (active); in the test with SF-539 CNS, -92.4% (active); in the test on UACC-257 melanoma, 4.56% (active); with M14 melanoma it was -9.79% (active).

Take `Nc1n[nH]c2cccc(C#Cc3cccc(NC(=O)Nc4cc(C(F)(F)F)cc(C(F)(F)F)c4)c3)c12`: the growth in the test on DU-145 prostate was 7.02% (active); in the test on K-562 leukemia, -57.4% (active); in the test on MALME-3M melanoma it was -67.6% (active); with MDA-MB-231 breast it was -93.4% (active); with RXF 393 renal, -70.9% (active); in the test with SF-268 CNS, -2.88% (active). Also, the growth in the test on SF-295 CNS is -75.3% (active); with SF-539 CNS, -73% (active); in the test with UACC-257 melanoma, -57.3% (active); in the test on M14 melanoma, -9.94% (active).

Consider `CO[C@H]1CSS[C@@H]1Cn1nc(-c2ccc(Oc3ccccc3)cc2)c2c(N)ncnc21`, for which the growth with DU-145 prostate was 38.3% (inactive); in the test on K-562 leukemia, 7.28% (active); with MALME-3M melanoma, -38.2% (active); in the test on MDA-MB-231 breast, 9.69% (active); with RXF 393 renal, 18.6% (inactive); with SF-268 CNS it was 32.4% (inactive). For the same compound, the growth with SF-295 CNS is 35.4% (inactive); with SF-539 CNS it was 36.1% (inactive); with UACC-257 melanoma, -3.47% (active); in the test on M14 melanoma, -93% (active).

With `CN1CCN(Cc2ccc(C(=O)Nc3cccc(Nc4ccc5cc(O)ccc5n4)c3)cc2C(F)(F)F)CC1`, the growth in the test with DU-145 prostate was -16.1% (active); in the test on K-562 leukemia it was -55.8% (active); in the test on MALME-3M melanoma it was -88.7% (active); with MDA-MB-231 breast, -55% (active); with RXF 393 renal it was -87.8% (active); with SF-268 CNS it was -26% (active). Moreover, the growth in the test on SF-295 CNS was -96.9% (active); with SF-539 CNS, -95.5% (active); in the test with UACC-257 melanoma, -79.1% (active); with M14 melanoma, -40.2% (active).

As for `CC1=C(C(=O)OC(C)C)C(c2ccc(O)cc2)NC(=S)N1` (stereo not given), the growth in the test on DU-145 prostate is 100% (inactive); in the test on K-562 leukemia it was 95.2% (inactive); with MALME-3M melanoma it was 105% (inactive); in the test with MDA-MB-231 breast it was 100% (inactive); with RXF 393 renal it was 97.3% (inactive); in the test on SF-268 CNS, 111% (inactive). Further, the growth with SF-295 CNS was 96.6% (inactive); with SF-539 CNS, 98.2% (inactive); with UACC-257 melanoma it was 121% (inactive); in the test on M14 melanoma it was 97% (inactive).

For the compound `O=C(Nc1cccc(-c2cn(-c3ccc4oc(=O)ccc4c3)nn2)c1)Nc1cc(C(F)(F)F)cc(C(F)(F)F)c1`, the growth with DU-145 prostate is 30.2% (inactive); in the test on K-562 leukemia, 9.1% (active); with MALME-3M melanoma, 29.8% (inactive); with MDA-MB-231 breast, 34.7% (inactive); in the test with RXF 393 renal it was -5.05% (active); in the test with SF-268 CNS it was 62.2% (inactive). Besides, the growth was -45.7% (active) with SF-295 CNS, 19.1% (inactive) in the test on SF-539 CNS, 50.2% (inactive) with UACC-257 melanoma and 55.5% (inactive) with M14 melanoma.

Regarding `Cc1cc(C(F)(F)F)ccc1C(=O)Nc1sc2c(c1C#N)CCC(=O)C2`, the growth with DU-145 prostate was 20.3% (inactive); with K-562 leukemia it was 2.39% (active); in the test on MALME-3M melanoma, -82.5% (active); in the test on MDA-MB-231 breast, -73.4% (active); with RXF 393 renal, -64.9% (active); in the test on SF-268 CNS, 17.1% (inactive). Further, the growth in the test with SF-295 CNS was -25.5% (active); in the test with SF-539 CNS, -79.9% (active); in the test on UACC-257 melanoma, -39.5% (active); in the test with M14 melanoma, -59.2% (active).

As to `COc1ccc(-c2ccc(/C=N/NC(=O)c3[nH]c4ccc(Br)cc4c3-c3ccccc3)o2)cc1`, the growth in the test with DU-145 prostate was 75.5% (inactive); in the test with K-562 leukemia it was 10.5% (inactive); in the test with MALME-3M melanoma it was 47% (inactive); in the test with MDA-MB-231 breast, 52.6% (inactive); with RXF 393 renal, 16.8% (inactive); in the test with SF-268 CNS it was 37.9% (inactive). Moreover, the growth with SF-295 CNS is 4.48% (active); with SF-539 CNS it was -14.1% (active); in the test with UACC-257 melanoma, 63.2% (inactive); in the test on M14 melanoma, 17% (inactive).
